Experimental findings from PubChem BioAssay (Tox21) are described below.

Structures are written as SMILES. Records with an inconclusive call do not appear. Entries that show only a call come without a potency. Calls of active or inactive are those of the source. The call rests on the fitted dose curve; in most records, active means well fitted cell-killing curve with a large enough effect in the repeat runs; inconclusive means weak or mixed curves, or effect the other way; inactive means no such curve, though single readings can be large or run the other way.
Potency means the concentration at half of the fitted maximal effect.

This assay is described as follows: qHTS assay to identify small molecule antagonists of the sonic hedgehog signaling (Shh) pathway - cell viability counter screen (AID 1259367). Further: nearly all actives have a fitted effect of over 55% in size. Particulars: NIH/3T3 Gli1-Luc viability, CellTiter-Fluor, 24 h; series mostly up to 92.4 µM. From the text: National Center for Advancing Translational Sciences [NCATS]
NIH Chemical Genomics Center [NCGC]
U.S. Environmental Protection Agency [EPA]
National Institutes of Environmental Health Sciences [NIEHS]
National Toxicology Program [NTP]
U.S. Food and Drug Administration [FDA]
The sonic hedgehog (Shh) pathway is essential for normal embryonic development. Dysregulation of the Shh pathway can cause severe developmental defects in organs. Therefore chemicals that interfere with the pathway are potential developmental toxicants. A cell line designated 3T3Gli1-Luc (DMB/OARSA/CFSAN/FDA, Laurel, MD), a NIH/3T3 derived clone containing stably integrated Gli1-Luc reporter is used to detect chemical interference of the Shh pathway, by changes in the expression of the firefly Luc gene under the control of the Gli1 transcriptional response element. This cell line was used to screen Tox21 libraries for identifying and prioritizing the potential developmental toxicants that interfere Shh pathway. Conditioned medium-stimulated mode was used to screen for chemicals inhibiting Shh signaling. The cytotoxicity of the compounds was tested in parallel by measuring the cell viability using CellTiter-Fluor assay system (Promega, Madison, WI) in the same wells.
Tox21 Assay Protocol Summary:
3T3 Gli1-Luc cells were dispensed at 2,000 per well in 5uL of culture medium into white solid bottom 1536-well plates (Greiner Bio-One, Monroe, NC) using a Multidrop Combi (Thermo Scientific, Waltham, MA) dispenser. The assay plates were incubated at 37 C and 5% CO2 for 4hr, and then 23nL of compounds dissolved in DMSO and positive control were transferred using a Pintool station (Wako, San Diego, CA). The compound transfer was followed by the addition of 1ul conditioned medium or assay buffer using two separate tips of Flying Reagent Dispenser (FRD, Aurora Discovery, San Diego, CA). The assay plates were incubated at 37C and 5% CO2 for 24hr. For viability read, after 23hr of compound treatment, 1uL of CellTiter-Fluor reagent (Promega Corporation, Madison, WI) was added to each well of the assay plates using Flying Reagent Dispenser (FRD, Aurora Discovery, San Diego, CA) and incubated the assay plates at 37C for 1hr. The fluorescence signal was quantified using a ViewLux plate reader (Perkin Elmer, Shelton, CT).
`N#CCCCC(C#N)CCC#N` (stereo not given): the Potency result is “inactive”.
Under `Nc1ccccc1Nc1ccccc1` stands 54.6 µM (active); under `CCC(C)CCCC(C)(C)O` (stereo not given), “inactive”.
Under `CC(C)(C)c1cc(C=O)cc(C(C)(C)C)c1O` stands “inactive”.
The value for `O=C(Cl)c1cc(Cl)cc(Cl)c1` was “inactive”; that for `COC(=O)/C=C/C(C)=C\C=C\C(C)=C\C=C\C=C(C)\C=C\C=C(C)\C=C\C(=O)O` was “inactive”; that for `O=C1c2ccccc2C(=O)C1c1ccc2ccccc2n1` was “inactive”.
On to `CCCCOC(=O)CC#N`, for which the Potency entry was “inactive”.
Take `O=C(O)c1ccccc1[N+](=O)[O-]`: the Potency result is “inactive”.
Under `CCCCCCCCCCCCN1CCOCC1` stands “inactive”.
In the case of `Clc1cccc(C(c2ccc3nc[nH]c3c2)n2ccnc2)c1` (stereo not given), the Potency result was “inactive”.
`N#Cc1ccc(CC(=O)c2cccc(C(F)(F)F)c2)cc1`: the Potency entry was “inactive”.
As to `Nc1ccc(-c2ccc(F)cc2)cc1`, the Potency result was “inactive”.
With `CC(O)CN` (stereo not given), the Potency entry is “inactive”.
Under `Cc1ccc(NC=O)c(C)c1` stands “inactive”; under `CC1=C(C)C(=O)C(CCCCC#CCCCC#CCO)=C(C)C1=O`, “inactive”; under `CCC[Si](OC)(OC)OC`, “inactive”.
The value for `c1ccc(CCNc2nc(-c3ccccc3)cs2)cc1` was “inactive”; that for `CCCc1ccc(OC)cc1` was “inactive”.
Under `CCCC(=O)OCCC(C)C` stands “inactive”; under `CCCC1CCOC(C)S1` (stereo not given), “inactive”.
Regarding `CC(CN=Cc1ccccc1O)N=Cc1ccccc1O` (stereo not given), the Potency entry is “inactive”.
Under `CCOc1ccccc1O` stands “inactive”; under `O=c1[nH][nH]c2ccccc12`, “inactive”.
The value for `CCC(C)C1N=C(C)C(C)S1` (stereo not given) was “inactive”.
The value for `O=C(Cl)c1ccc(F)c(Cl)c1` was “inactive”.
On to `O=C1C=CCCC1`, for which the Potency result is “inactive”.
Take `CCc1c(C)[nH]c2c1C(=O)C(CN1CCOCC1)CC2` (stereo not given): the Potency result was “inactive”.
Under `CC(CC(C#N)(c1ccccc1)C(C)C)N(C)C` (stereo not given) stands “inactive”; under `C[C@H]1C[C@H]2[C@@H]3CCC4=CC(=O)C=C[C@]4(C)[C@@]3(F)[C@@H](O)C[C@]2(C)[C@@]1(O)C(=O)COP(=O)(O)O`, “inactive”; under `O=C(O)c1ccc(O)c(O)c1`, “inactive”.
For `C[C@@H](O)[C@H]1C(=O)N2C(C(=O)O)=C(S[C@@H]3CN[C@H](CNS(N)(=O)=O)C3)[C@H](C)[C@H]12`, the Potency result is “inactive”.
The value for `CC(=O)OCC(=O)[C@@]1(O)CC[C@H]2[C@@H]3CCC4=CC(=O)C=C[C@]4(C)[C@@]3(F)[C@@H](O)C[C@@]21C` was “inactive”.
Under `COc1cc(C)c(Cc2cnc(N)nc2N)cc1OC` stands “inactive”; under `C1CCN(CN2CCCCC2)CC1`, “inactive”.
Under `CC1(COc2ccc(CC3SC(=O)NC3=O)cc2)CCCCC1` (stereo not given) stands “inactive”; under `NC(=O)c1cc[n+](CC2=C(C(=O)[O-])N3C(=O)[C@@H](NC(=O)Cc4cccs4)[C@H]3SC2)cc1`, “inactive”.
On to `[O-][n+]1ccc(Cl)cc1`, for which the Potency result was “inactive”.
Under `Cc1c(N=C=O)cccc1N=C=O` stands “inactive”.
Turning to `C/C(=C\C(C)CC(C)CC(C)C)C1CC(=O)OC1=O` (stereo not given), the Potency entry is “inactive”.
